Among the data in PubChem BioAssay (EPA / NIEHS) are AC50 and outcome values, retold here.

Active and inactive are the calls of the source. Rule for the calls: active = hit-call score of the fitted dose curve at least 0.9, where 1 is the maximum; inactive = score below 0.9.

Broadly, the AC50 is the midpoint of the concentration-response curve, whichever way the signal moves.

Read-out in the assay: Keratin 19 (KRT19), KRT19 (gene 3880)
Put plainly: LTEA_HepaRG_KRT19: Life Technologies and Expression Analysis (LTEA) Assay for Keratin 19 (KRT19) using HepaRG (AID 2283512). To be noted: mRNA level, 48 h; actives raise or lower the signal. The protocol:
LTEA_HepaRG is a cell based, multiplexed-readout assay that uses HepaRG, a human liver cell line, with measurements taken at 48 hours after chemical dosing on a 96-well plate.LTEA_HepaRG_KRT19 is one of 102 assay component(s) measured in the LTEA HepaRG cell culture assay. It is a marker of Cell proliferation, survival, death.Data from the assay component LTEA_HepaRG_KRT19 was analyzed into 1 endpoint. This assay endpoint, LTEA_HepaRG_KRT19, was analyzed with bidirectional fitting relative to DMSO as the negative control and baseline of activity. Using a type of inducible reporter, measures of mRNA induction for gain or loss-of-signal activity can be used to understand regulation of transcription factor activity. To generalize the intended target to other relatable targets, this assay endpoint is annotated to the filaments intended target family, where the subfamily is keratin.
A total of 1060 chemcials from the ToxCast library were tested in eight-point concentration-response experiments. Cell culture and cytotoxicity assays were conducted at Thermo Fisher Scientific's Custom Services facility (Madison, WI). A single lot of human HepaRG cells (Thermo Fisher Scientific, Frederick, MD) was used for the cell culture experiments. 96-well format collagen type I coated plates of human HepaRG cells were prepared using established methods. Briefly, cryopreserved HepaRG cells were thawed, plated at a density of approximately 100,000 cells/well in HepaRG Thaw, Plate, and General Purpose media (HPRG770, Thermo Fisher Scientific), and incubated for 48 hours. 0.5% DMSO was selected as vehicle control to balance the requisite need of DMSO in HepaRG cultures to maintain differentiation (for example, baseline metabolism, proportions of hepatocytes vs. cholangiocytes), while enabling further hepatic receptor pathway activation (for example, PXR and CAR) in response to chemical exposure. 48 hours after plating, the culture medium was replaced with HepaRG Serum-Free Incudtion Media. Cells were exposed to each test chemical in duplicate and maintained in CO2 incubators for another 48 hours. Chemical plates were thawed to room temperature and 200x concentrations of treatment groups were prepared. 8-point conentration-reponse curves were made with the highest exposure at 100 uM, followed by half-log dilutions, all in 0.5% DMSO. Each test plate contained variouse controls, induction positive controls (1mM phenobarbital), cytotoxicity positive controls ([…] aflatoxin B1), vehicle controls (0.5% DMSO), and total lysis controls (0.5% DMSO). Cell morphology images were taken using an Essen IncuCyte FLR automated microscope, with six 96-well plates imaged in about 24 minutes. Images were captured and exported and JPEG files. Spent culture media was transfered to black-well plates for the LDH assay, and remaining media was sorted at -80 C for later use. Cells were treated with RLT buffer and frozen until shipped for gene expression analysis. Total RNA was isolated from the cell suspension in 75 uL of Buffer RLT (Qiagen, Germantown, MD 20874) by Quintiles/Expression Analysis (Durham, NC) using a custom isolation procedure. Total RNA from each plate well was transferred to a preamplification plate. Fluidigm's 96.96 Dynamic ArrayTM (Fluidigm, Amsterdam, the Netherlands) technology was used for gene expression analyses by quantitative reverse transcription polymerase chain reaction (qRT-PCR, performed by Quintiles/Expression Analysis, Durham, NC)89. Standard TaqManTM Assays (Applied Biosystems/ThermoFisher Scientific, Foster City, CA) were used to assess the expression of 93 genes selected based on their selectivity and sensitivity to important hepatic receptors known to be modulated by environmental chemicals; importance in human hepatocyte functionality; and hepatotoxicity. […]
For the compound `O=P(OC(CCl)CCl)(OC(CCl)CCl)OC(CCl)CCl`, the AC50 was 50 µM (active).
Take `CC1(C)C(=O)N(Br)C(=O)N1Br`: the compound was classed as inactive.
Turning to `CCCN(C1CCN(C(=O)C2CCNCC2)CC1)[C@@H]1CCc2ccc(OC)cc2C1`, the AC50 was 13.6 µM (active).
On to `CNCc1ccc(NC(=O)c2c[nH]c3c2C(=O)CCC3)cc1`, for which the outcome was inactive.
On the same count and under the same terms, with `O=c1n(CC2CO2)c(=O)n(CC2CO2)c(=O)n1CC1CO1` (stereo not given) the entry was “inactive”; with `CC(=O)c1ccc2c(c1)[C@H](NC(=O)c1ccc(F)cc1)[C@@H](O)C(C)(C)O2`, “inactive”; with `COC(=O)c1c(Cl)c(Cl)c(C(=O)OC)c(Cl)c1Cl`, “inactive”.
The same measure, in the same setting: the result for `CC(=O)OCCC(C)C` reads “inactive”; that for `CC(=O)OC[C@H]1O[C@@](COC(C)=O)(O[C@H]2O[C@H](COC(C)=O)[C@@H](OC(C)=O)[C@H](OC(C)=O)[C@H]2OC(C)=O)[C@@H](OC(C)=O)[C@@H]1OC(C)=O`, “inactive”.
For the compound `O=c1[nH]c2ccc(S(=O)CCN3CCC(Cc4ccc(F)cc4)CC3)cc2o1` (stereo not given), the concentration at half-maximal activity (AC50) was 67.3 µM (active).
As to `CCCCCCCCCCCCc1ccccc1`, the result was inactive.
On the same count and under the same terms, the result for `CCCC(=O)OCC` reads “inactive”.
Turning to `Cc1ccc(O)cc1`, the compound was classed as inactive.
On the same count and under the same terms, with `C[C@](N)(Cc1ccc(O)c(O)c1)C(=O)O` the entry was “inactive”; with `O=C(CCCCCCCCc1cccnc1)N1CCC(C=C(c2ccccc2)c2ccccc2)CC1`, “inactive”.
For the compound `CNS(=O)(=O)c1cc(C(=O)N2CCC(CCN3C4CCC3CC(n3c(C)nc5ccccc53)C4)(c3cccc(F)c3)CC2)c(Cl)cc1F` (stereo not given), the half-maximal activity concentration (AC50) is 18.3 µM (active).
On the same count and under the same terms, the result for `CCOC(=O)c1ccc(C2CCC(NC[C@H](O)COc3ccc(O)c(NS(C)(=O)=O)c3)CC2)cc1` (stereo not given in full) reads 2.04 µM (active).
Turning to `CCCCCCc1ccc(O)cc1O`, the call was inactive.
Same read-out and setting: the result for `O=C(O)c1cccc(Oc2ccccc2)c1` reads “inactive”; that for `COc1ccc2sc(C(=O)Nc3nnn[nH]3)c(OC(C)C)c2c1`, “inactive”; that for `CCNc1ccccc1`, “inactive”.
On to `Nc1cccc(N)c1`, for which the compound was classed as inactive.
For the compound `COCCOc1cc2cc(C(=O)NC3CCN(C(C)C)CC3)n(CC(=O)Nc3ccc(Cl)cn3)c2cn1`, the AC50 was 7.89 µM (active).
The same measure, in the same setting: the result for `CN(C)c1ccc(Cc2ccc(N(C)C)cc2)cc1` reads 40.8 µM (active).
`Nc1nc2ncc(CNc3ccc(C(=O)N[C@@H](CCC(=O)O)C(=O)O)cc3)nc2c(=O)[nH]1`: the result was inactive.
Consider `O=C(O)c1cccc(N(Cc2cccnc2)c2ccc(OC(F)F)c(OC(F)F)c2)c1`, for which the AC50 is 24.6 µM (active).
Still for that read-out and setting: the result for `COc1cccc(-c2ccc(/C=C\CN3CCCCCC3)cc2Cl)c1` reads 45.2 µM (active).
As for `O=C(O)CCN(C1(C(=O)NO)CCCC1)S(=O)(=O)c1ccc(Oc2ccc(F)cc2)cc1`, the outcome was inactive.
On the same count and under the same terms, the result for `CC[C@H](C)C(=O)O[C@H]1C[C@@H](C)C=C2C=C[C@H](C)[C@H](CC[C@@H]3C[C@@H](O)CC(=O)O3)[C@H]21` reads “inactive”.
Regarding `CCn1nc(Cc2ccccc2)cc1C1CCN(C[C@H]2C[C@H](N(C)[C@@H](C(=O)O)C(C)C)C[C@@H]2c2cccc(F)c2)CC1`, the AC50 is 34.9 µM (active).
Regarding `Clc1nc(Cl)c(Cl)c(Cl)c1Cl`, the result was inactive.
The same measure, in the same setting: with `O=C(O)CC(O)C(=O)O` (stereo not given) the entry was “inactive”.
On the same count and under the same terms, with `O=C1CCC(N2C(=O)c3ccccc3C2=O)C(=O)N1` (stereo not given) the entry was “inactive”.
With `CN(C)c1ccc(N=NS(=O)(=O)O)cc1`, the AC50 is 18.9 µM (active).
`C1N2CN3CN1CN(C2)C3`: the call was inactive.
As for `CC(C)CCCCCCOC(=O)c1ccc(C(=O)OCCCCCCC(C)C)c(C(=O)OCCCCCCC(C)C)c1`, the compound was classed as inactive.
Same read-out and setting: with `CC(C)=CCC/C(C)=C\CO` the entry was “inactive”; with `COc1ccc(-n2nc(C(F)F)cc2-c2ccc(S(C)=O)cc2)cc1` (stereo not given), “inactive”.
`CC(C)=CCCC(C)CCO` (stereo not given): the compound was classed as inactive.
As to `CCOC(=O)CC(CC(=O)OCC)(OC(C)=O)C(=O)OCC`, the result was inactive.
